These results are taken from PubChem BioAssay (EPA / NIEHS).

A short description of assay [1]: ATG_TGFb_CIS: Attagene CIS-FACTORIAL HepG2 Assay for human Transforming Growth Factor (TGF) (AID 2282967). The settings on record: HepG2 Attagene CIS TGFb reporter, mRNA transcription; actives raise or lower the signal. In outline:
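Transcript-level reporter readout: HepG2 transfectants, 24 h exposure, RNA to cDNA, reporter-specific PCR, fluorescent primer extension, capillary sizing against ROX standards. Gain- or loss-of-signal relative to DMSO.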

Assay [2] in a line: ATG_VDRE_CIS: Attagene CIS-FACTORIAL HepG2 Assay for human Vitamin D Receptor Element (VDRE) (AID 2282968). The settings on record: HepG2 VDRE cis-reporter transcription, actives raise or lower the signal. In a few lines:
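In transiently transfected HepG2 liver cells, gain or loss of reporter mRNA after 24 h exposure is scored relative to DMSO, using fluorescence detection by capillary electrophoresis of RT-PCR products.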

In assay [3] the target is Nuclear receptor subfamily 1 group I member 3 (Homo sapiens) (UniProt Q14994). The assay is described as follows: ATG_CAR_TRANS: Attagene TRANS-FACTORIAL HepG2 Assay for human Constitutive Androstane Receptor (CAR) (AID 2282969; active = hit-call score of the fitted dose curve at least 0.9, where 1 is the maximum;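 also: activators raise reporter mRNA above DMSO so AC50 marks induction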). The settings on record: HepG2 Attagene TRANS-FACTORIAL CAR reporter. In outline: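 Readout is reporter mRNA induction, quantified by fluorescent primer extension and capillary electrophoresis after RT-PCR. Cells were HepG2 transiently carrying chimeric NR-Gal4 constructs with GAL4-UAS reporters, treated for 24 h; activity scored upward from DMSO.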
Chain of Nuclear receptor subfamily 1 group I member 3 (Homo sapiens) (Q14994 whole entry, looked up, the tested form may be a part): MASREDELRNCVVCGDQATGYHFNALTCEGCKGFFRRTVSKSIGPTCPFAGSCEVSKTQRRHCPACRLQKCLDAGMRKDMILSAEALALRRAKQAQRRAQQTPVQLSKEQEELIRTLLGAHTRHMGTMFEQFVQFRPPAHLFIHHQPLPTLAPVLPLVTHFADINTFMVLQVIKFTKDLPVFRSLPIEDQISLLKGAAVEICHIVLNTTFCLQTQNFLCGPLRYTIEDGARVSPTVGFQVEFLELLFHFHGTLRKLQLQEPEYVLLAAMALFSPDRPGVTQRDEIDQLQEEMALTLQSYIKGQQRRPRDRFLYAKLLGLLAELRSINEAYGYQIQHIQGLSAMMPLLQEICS

Assay [4] concerns the target X-box-binding protein 1 (Homo sapiens) (UniProt P17861). The assay is described as follows: ATG_Xbp1_CIS: Attagene CIS-FACTORIAL HepG2 Assay for human X-box Binding Protein 1 (XBP1) (AID 2282972). The settings on record: HepG2 XBP1 cis-element reporter, Attagene multiplex; actives raise or lower the signal. In a few lines: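 HepG2 cells transiently transfected with cis-regulated multiple reporter transcription units; endogenous transcription factor activity measured 24 hours after chemical dosing. Reporter mRNA quantified by RT-PCR, 6-FAM primer extension, HpaI digestion and capillary electrophoresis; bidirectional fitting versus DMSO.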

The target in assay [5] is Estrogen-related receptor gamma (Homo sapiens) (UniProt P62508). The assay is described as follows: ATG_ERRg_TRANS: Attagene TRANS-FACTORIAL HepG2 Assay for human Estrogen-Related Receptor gamma (ERRg) (AID 2282977; active = hit-call score of the fitted dose curve at least 0.9, where 1 is the maximum;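 also: hits increase reporter signal over DMSO so potencies reflect activators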). The settings on record: HepG2 Attagene TRANS reporter, ERRg transactivation. In outline: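 Transient HepG2 transfectants, 24 h compound exposure, GAL4-UAS reporter mRNA by RT-PCR/6-FAM labelling/capillary electrophoresis; positive direction vs DMSO.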
Chain of Estrogen-related receptor gamma (Homo sapiens) (P62508 whole entry, looked up, the tested form may be a part): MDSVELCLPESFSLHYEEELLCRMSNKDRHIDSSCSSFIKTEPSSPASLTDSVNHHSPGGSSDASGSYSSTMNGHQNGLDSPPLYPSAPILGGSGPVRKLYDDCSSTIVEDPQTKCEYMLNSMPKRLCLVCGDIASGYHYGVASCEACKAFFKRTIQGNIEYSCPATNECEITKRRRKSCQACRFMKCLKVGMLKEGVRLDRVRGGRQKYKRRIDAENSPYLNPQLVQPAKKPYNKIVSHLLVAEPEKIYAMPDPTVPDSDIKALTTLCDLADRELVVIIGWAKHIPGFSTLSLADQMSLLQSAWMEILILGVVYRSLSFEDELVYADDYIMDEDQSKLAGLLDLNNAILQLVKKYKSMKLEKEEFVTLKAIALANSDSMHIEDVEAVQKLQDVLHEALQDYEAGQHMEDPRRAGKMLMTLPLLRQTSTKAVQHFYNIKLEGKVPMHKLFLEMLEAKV

Assay [6] in a line: ATG_M_19_TRANS: Attagene TRANS-FACTORIAL HepG2 Assay for M19 Transcription Factor (Internal Marker) (AID 2282974; active = hit-call score of the fitted dose curve at least 0.9, where 1 is the maximum). The settings on record: HepG2 Attagene TRANS-FACTORIAL M19 internal marker reporter. In outline: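 After transfection of HepG2 with GAL4-UAS-driven reporter constructs, cells are dosed for 24 h. Total RNA is reverse-transcribed, reporter sequences PCR-amplified and labelled, then HpaI-digested and sized by capillary electrophoresis.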

Assay [7] concerns the target Glucocorticoid receptor (Homo sapiens) (UniProt P04150). The assay is described as follows: ATG_GR_TRANS: Attagene TRANS-FACTORIAL HepG2 Assay for human Glucocorticoid Receptor (GR) (AID 2282978; active = hit-call score of the fitted dose curve at least 0.9, where 1 is the maximum;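 also: activators score as hits since higher reporter transcript over DMSO is fitted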). The settings on record: HepG2 Attagene TRANS GR reporter, mRNA transcription. In outline: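 Multiplexed TRANS reporter system, HepG2; 24 h exposure; RNA → oligo(dT) RT → reporter-specific PCR → 6-FAM primer extension → HpaI cut → CE fluorescence. Gain-of-signal vs DMSO.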

Assay [8] has as its target Estrogen receptor (Homo sapiens) (UniProt P03372). The assay is described as follows: ATG_ERa_TRANS: Attagene TRANS-FACTORIAL HepG2 Assay for human Estrogen Receptor alpha (ERa) (AID 2282970; active = hit-call score of the fitted dose curve at least 0.9, where 1 is the maximum). The settings on record: HepG2 Attagene TRANS ERa GAL4 reporter, mRNA. In outline:
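Transactivation via ERa-Gal4 chimera in HepG2; 24 hour incubation; reporter mRNA detected by fluorescence RT-PCR and capillary electrophoresis.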

The nature of assay [9]: ATG_GAL4_TRANS: Attagene TRANS-FACTORIAL HepG2 Assay for GAL4 (Internal Marker) (AID 2282976; active = hit-call score of the fitted dose curve at least 0.9, where 1 is the maximum). The settings on record: HepG2 Attagene TRANS GAL4 internal marker reporter. In a few lines:
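Fluorescence from capillary electrophoresis of labelled RT-PCR products quantifies reporter mRNA induction after 24 h dosing of HepG2 cells carrying transfected GAL4-UAS reporter transcription units. Vehicle DMSO serves as baseline.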

The target of assay [10] is Steroid hormone receptor ERR1 (Homo sapiens) (UniProt P11474). The assay is described as follows: ATG_ERRa_TRANS: Attagene TRANS-FACTORIAL HepG2 Assay for human Estrogen-Related Receptor alpha (ERRa) (AID 2282971; active = hit-call score of the fitted dose curve at least 0.9, where 1 is the maximum). The settings on record: HepG2 Attagene TRANS reporter, ERRa transactivation. In outline:
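HepG2 cells were transiently transfected with multiple GAL4-UAS reporter units, then dosed with compound for 24 h. Total RNA was reverse-transcribed, reporter cDNA PCR-amplified and fluorescently labelled, and fragments resolved by capillary electrophoresis; induction was compared with DMSO.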

Where “and” joins values, the source holds several entries; their conditions need not be identical. Equal values may be shown once. Results filed as inconclusive are left out. More than one record can exist for a structure, and the calls need not agree. Calls of active or inactive are those of the source. The calls were made as follows, unless noted: active = hit-call score of the fitted dose curve at least 0.9, where 1 is the maximum; inactive = score below 0.9.

Chain of Steroid hormone receptor ERR1 (Homo sapiens) (P11474 whole entry, looked up, the tested form may be a part): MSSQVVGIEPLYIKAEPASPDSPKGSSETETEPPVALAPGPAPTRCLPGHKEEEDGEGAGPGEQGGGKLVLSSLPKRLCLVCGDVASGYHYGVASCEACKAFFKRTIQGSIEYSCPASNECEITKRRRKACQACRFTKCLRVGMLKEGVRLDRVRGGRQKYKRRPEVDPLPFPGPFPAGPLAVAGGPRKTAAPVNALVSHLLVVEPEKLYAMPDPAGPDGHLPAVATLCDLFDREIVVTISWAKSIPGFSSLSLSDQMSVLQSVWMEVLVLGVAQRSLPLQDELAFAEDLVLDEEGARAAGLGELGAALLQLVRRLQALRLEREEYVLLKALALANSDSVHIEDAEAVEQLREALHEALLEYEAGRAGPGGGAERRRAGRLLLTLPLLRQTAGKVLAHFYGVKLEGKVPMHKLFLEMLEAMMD
Chain of Estrogen receptor (Homo sapiens) (P03372 whole entry, looked up, the tested form may be a part): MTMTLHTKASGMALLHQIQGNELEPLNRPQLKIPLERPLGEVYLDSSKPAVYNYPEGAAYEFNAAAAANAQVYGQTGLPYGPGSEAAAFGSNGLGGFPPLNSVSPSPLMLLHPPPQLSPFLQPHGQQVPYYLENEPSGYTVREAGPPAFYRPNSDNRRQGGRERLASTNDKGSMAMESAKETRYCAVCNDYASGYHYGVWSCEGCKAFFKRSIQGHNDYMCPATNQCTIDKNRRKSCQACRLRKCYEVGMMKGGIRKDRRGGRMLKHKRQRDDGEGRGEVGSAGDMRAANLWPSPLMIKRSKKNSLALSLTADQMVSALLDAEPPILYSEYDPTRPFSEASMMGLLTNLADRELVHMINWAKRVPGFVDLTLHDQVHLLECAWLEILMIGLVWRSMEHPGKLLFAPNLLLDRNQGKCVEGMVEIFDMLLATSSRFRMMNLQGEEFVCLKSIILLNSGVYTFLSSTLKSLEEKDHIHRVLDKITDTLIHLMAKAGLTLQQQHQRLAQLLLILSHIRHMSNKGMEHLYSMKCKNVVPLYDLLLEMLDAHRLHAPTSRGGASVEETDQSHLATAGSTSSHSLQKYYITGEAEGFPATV
Chain of X-box-binding protein 1 (Homo sapiens) (P17861 whole entry, looked up): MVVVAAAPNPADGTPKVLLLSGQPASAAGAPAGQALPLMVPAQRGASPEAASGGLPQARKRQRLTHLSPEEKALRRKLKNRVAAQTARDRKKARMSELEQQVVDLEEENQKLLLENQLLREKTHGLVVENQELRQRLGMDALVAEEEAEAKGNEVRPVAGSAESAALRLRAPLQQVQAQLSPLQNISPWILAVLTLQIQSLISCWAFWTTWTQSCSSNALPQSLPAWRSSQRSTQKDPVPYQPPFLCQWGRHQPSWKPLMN
Chain of Glucocorticoid receptor (Homo sapiens) (P04150 whole entry, looked up): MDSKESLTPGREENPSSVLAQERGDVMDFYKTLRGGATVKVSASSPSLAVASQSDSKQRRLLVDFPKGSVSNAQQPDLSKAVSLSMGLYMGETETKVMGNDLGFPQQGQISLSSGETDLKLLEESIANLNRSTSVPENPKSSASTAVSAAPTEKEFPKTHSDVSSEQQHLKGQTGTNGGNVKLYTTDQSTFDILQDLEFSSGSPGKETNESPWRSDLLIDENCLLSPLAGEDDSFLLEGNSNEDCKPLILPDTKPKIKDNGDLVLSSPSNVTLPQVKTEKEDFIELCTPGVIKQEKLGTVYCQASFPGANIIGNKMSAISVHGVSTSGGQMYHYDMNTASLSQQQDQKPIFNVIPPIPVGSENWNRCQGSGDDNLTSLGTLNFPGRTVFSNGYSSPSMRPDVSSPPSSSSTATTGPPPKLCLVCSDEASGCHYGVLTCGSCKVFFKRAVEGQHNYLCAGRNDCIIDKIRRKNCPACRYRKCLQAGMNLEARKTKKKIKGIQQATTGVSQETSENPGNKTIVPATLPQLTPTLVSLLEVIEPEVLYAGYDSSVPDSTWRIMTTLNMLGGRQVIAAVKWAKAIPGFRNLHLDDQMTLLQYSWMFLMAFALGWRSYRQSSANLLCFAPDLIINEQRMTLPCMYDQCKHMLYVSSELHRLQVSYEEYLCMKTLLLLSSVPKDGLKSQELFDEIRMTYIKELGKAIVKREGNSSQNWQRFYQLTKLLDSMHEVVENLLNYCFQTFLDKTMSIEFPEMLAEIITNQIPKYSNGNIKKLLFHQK

As for `O=C(O)CN(CC(=O)O)CC(=O)O`, the molecule was classed as inactive in assay [1], in [2], in assay [3], in assay [4] and in assay [5].
For `Oc1ccccc1O`, the outcome in assay [1], in [3], in [6] and in assay [7] was inactive. Also, the AC50 (commonly the concentration giving half of the maximal activity seen) in [2] was 27.5 µM (active); in assay [4] it was 35.7 µM (active).
As for `CSc1ccc(Oc2ccc(S(N)(=O)=O)cc2CN(C)C)cc1C`, the call in assay [1], in assay [3], in assay [8], in assay [4], in [6] and in assay [9] was inactive. In [2], the AC50 is 29.8 µM (active).
For the molecule `NCCOCCOCCN`, the call in assay [1], in assay [2], in assay [3], in assay [4] and in [6] was inactive.
`CC(=O)O[C@]1(C(C)=O)CC[C@H]2[C@@H]3C=C(Cl)C4=CC(=O)[C@@H]5C[C@@H]5[C@]4(C)[C@H]3CC[C@@]21C`: the molecule was called inactive in [1], in [2], in assay [4], in assay [6] and in assay [9]. Also, the AC50 in assay [2] is 24.1 µM (active); in assay [4] it was 45.5 µM (active) and 51.8 µM (active) and 43 µM (active).
`O=NO`: the call in assay [1], in [2], in assay [3], in [4] and in [9] was inactive.
Regarding `O=C1CCCCC1`, the molecule was called inactive in assay [1], in assay [2], in [3], in [8], in assay [10] and in assay [4]. In addition, the call in [9] was inactive.
`CCCCCCC(C=O)=Cc1ccccc1`: the call in assay [1], in assay [2], in [3], in [4], in assay [6] and in assay [9] was inactive. In addition, the AC50 in assay [4] was 60 µM (active).
In the case of `CCCCCCCCCCCCCCCCO`, the result in assay [1], in assay [2], in assay [3], in assay [8] and in [4] was inactive.
For `O=C(N[C@@H](c1ccccc1)[C@@H]1CCCCN1)c1cccc(C(F)(F)F)c1Cl`, the molecule was classed as inactive in assay [1], in assay [8], in [10], in assay [9] and in assay [5]. For the same molecule, the AC50 in assay [2] was 20.4 µM (active); in assay [4], 33 µM (active).
In the case of `C/C=C/C=C/C(=O)O`, the call in assay [1], in assay [2], in assay [3], in assay [4], in assay [6] and in assay [9] was inactive.
In the case of `O=C(NS(=O)(=O)/C=C/c1cccs1)c1ccc(F)cc1Br`, the result in assay [1], in assay [2], in assay [3], in assay [8], in assay [4] and in assay [6] was inactive. Also, the molecule was classed as inactive in [9].
Regarding `C=CCCCCCCCCCCCC`, the result in [1], in [2], in [3], in assay [4], in assay [6] and in assay [7] was inactive.
In the case of `c1ccc2occc2c1`, the molecule was classed as inactive in assay [1], in assay [2], in assay [3], in assay [4] and in assay [5].
With `Cc1c(C)c2c(c(C)c1O)CCC(C)(COc1ccc(CC3SC(=O)NC3=O)cc1)O2` (stereo not drawn), the molecule was called inactive in assay [1], in assay [3], in [8], in [4] and in [6]. Further, the AC50 in assay [2] was 13.9 µM (active).
For the molecule `CCCCC(CC)CO` (stereo not drawn), the molecule was classed as inactive in [1], in [2], in [3] and in [4].
Consider `S=c1[nH]c2ccccc2s1`, for which the molecule was called inactive in [1], in assay [2], in assay [3], in [4], in assay [9] and in assay [5].
Consider `CC(C)(C)c1ccccc1`, for which the call in [1], in assay [2], in assay [3], in [4] and in assay [5] was inactive.
`Cc1cn([C@H]2C=C[C@@H](CO)O2)c(=O)[nH]c1=O`: the result in [1], in assay [2], in assay [3], in [4] and in assay [6] was inactive.
Turning to `CC1=C(C)S(=O)(=O)CCS1(=O)=O`, the result in assay [1], in assay [2], in assay [3], in assay [8] and in [4] was inactive.
Consider `OCC(CO)n1cnc(-c2ccc(F)cc2)c1-c1ccnc(Oc2ccccc2)n1`, for which the molecule was classed as inactive in [1], in [2], in assay [3], in [4] and in [6].
With `CC(=O)S[C@H](C(=O)N[C@H]1Cc2ccccc2[C@H]2CCC[C@@H](C(=O)O)N2C1=O)C(C)C`, the call in assay [1], in [2], in assay [3], in assay [10], in assay [4] and in [6] was inactive. Further, the call in [5] was inactive.
In the case of `CC(COCC(C)OC(=O)c1ccccc1)OC(=O)c1ccccc1` (stereo not drawn), the result in assay [1], in assay [2], in assay [3], in assay [10], in assay [4] and in assay [5] was inactive.
Take `CCCC(=O)O`: the molecule was classed as inactive in assay [1], in [2], in [3], in assay [10], in assay [4] and in assay [6]. The outcome in [5] was inactive.
In the case of `CCCC[C@H]1CN(CC2CCOCC2)C(=O)OC12CCN(C1(C)CCN(C(=O)c3c(C)ncnc3C)CC1)CC2`, the outcome in [1], in assay [2], in assay [3], in assay [10], in assay [4] and in [6] was inactive.
Regarding `CCN(CC)CCOc1ccc(C(=C(Cl)c2ccccc2)c2ccccc2)cc1`, the AC50 is 3.11 µM (active) in assay [1]; 3.11 µM (active) and 6.33 µM (active) and 1.3 µM (active) in assay [2]; 11.2 µM (active) in assay [4]. The result in [1], in [2], in assay [4], in assay [6] and in assay [9] was inactive.
Take `COC(=O)CCC(=O)OC`: the molecule was classed as inactive in assay [1], in assay [2], in [3], in assay [8], in [4] and in assay [6].
Regarding `COc1ccc(OC(F)(F)F)cc1CN[C@H]1CCCN[C@H]1c1ccccc1`, the result in assay [1], in assay [3], in assay [8], in assay [4] and in [6] was inactive. Moreover, the AC50 in assay [2] is 4.99 µM (active).
Turning to `CCCCc1nc2cccnc2n1Cc1ccc(-c2ccccc2-c2nnn[nH]2)cc1`, the molecule was called inactive in assay [1], in assay [2], in assay [3], in [8], in assay [4] and in assay [6].
